{
  "source": "PubChem BioAssay (NCATS)",
  "note": "Results filed as inconclusive are left out. A call without a number means that no potency is given here. The source made the active and inactive calls. The call rests on the fitted dose curve; in most records, active means well fitted cell-killing curve with a large enough effect; inconclusive means small, poorly fitted or top-dose-only effect; inactive means flat fitted curve, though single readings scatter. Potency means the concentration at half of the fitted maximal effect.",
  "data": [
    {"experiment": "qHTS of pediatric cancer cell lines to identify multiple opportunities for drug repurposing: Primary screen for BT-12 cells (AID 1347101); further: nearly all actives have a fitted effect of over 25% in size", "conditions": "BT-12 viability, CellTiter-Glo luminescence, 48 h; series mostly up to 57.3 µM", "from_the_text": "Drug repurposing or repositioning has been offered as a strategy for drug development in oncology programs. This approach has special potential for childhood cancers and other rare or orphan diseases, where the expected return on new drug development has been a disincentive to pharmaceuticals.\nIn this project we exploit the poly-pharmacology of drugs to discover new indications via phenotypic screening of a panel of 19 well-characterized cell lines derived from solid tumors seen in children and adolescents. The goal is to identify approved drugs with previously unrecognized anticancer properties that has the potential to reveal new mechanisms and biological processes involved in carcinogenesis or drug resistance. We employed a titration-based paradigm (quantitative high-throughput screening or qHTS), where all compounds were tested at multiple concentrations for their effect on cell viability. Concentration-response curves (CRCs) were derived directly from the primary screen, and both potency and efficacy values were used to identify compounds with robust bioactivity profiles. We screened the NIH Chemical Genomics Center (NCGC) Pharmaceutical Collection (NPC) and Mechanism Interrogation Plate (MIPE) small molecule collections of approved and investigational compounds against these cell lines; and measured metabolically active cells after 48 hours of compound treatment as a proxy for cell viability.\nAssay Submitter: Nathalia J. Martinez, National Center for Advancing Translational Sciences, National Institutes of Health, Rockville, MD, USA; email: natalia.martinez@nih.gov\n[1] Shen, M et al. Quantitative high-throughput phenotypic screening of pediatric cancer cell lines identifies multiple opportunities for drug repurposing. Oncotarget 2017 Dec 19;9(4):4758-4772. PMID 29435139.\nThe cells were obtained from University of North Carolina (UNC), Pediatric Preclinical Testing Program (PPT), and Coriell Institute (CI).\nqHTS cell viability assay:\nCells were assayed in growth media at a density of 500-1,000 cells/well. Five microliters of cells were dispensed into 1,536-well, white, solid-bottom, TC-treated plates (Greiner Bio One) using a multidrop dispenser and incubated at 37 degrees C, 5% CO2, under a humidified atmosphere for 5 hours. Twenty-three nanoliters of compounds and controls (neutral control DMSO or positive control bortezomib at final concentration of 2.3 µM) were subsequently transferred by Kalypsys pintool. For primary screens, the MIPE collection was tested at 11-point dilutions (final concentrations range from 0.78 nM to 46 µM) and the NPC collection at 8-point dilutions (final concentrations range from 0.59 nM to 46 µM). Compounds tested in follow-up screens were assayed at 11-point dilutions. Cells were incubated for 48 hours, followed by addition of 3 µL of CellTiter-Glo (Promega). After a 15 min incubation at room temperature, samples were analyzed for luminescence intensity using a ViewLux High-throughput CCD imager equipped with clear filters.", "values": [
      {"smiles": "S=C(SSC(=S)N1CCCCC1)N1CCCCC1", "Potency": "0.0389 µM (active)"},
      {"smiles": "CC(=O)[O][Hg][c]1ccccc1", "Potency": "3.47 µM (active)"},
      {"smiles": "CCCCCCCCCCCCCCCC[N+](C)(C)C", "Potency": "7.77 µM (active)"},
      {"smiles": "O=C(Nc1ccncc1)C(=O)c1cn(Cc2ccc(Cl)cc2)c2ccccc12", "Potency": "0.137 µM (active)"},
      {"smiles": "CN[C@@H]1Cc2cccc3[nH]c(=O)n(c23)C1", "Potency": "inactive"},
      {"smiles": "CC1=C(C(=O)O)N2C(=O)[C@@H](N)[C@H]2SC1", "Potency": "inactive"},
      {"smiles": "O=c1[nH]c2ccc(Cl)cc2c(N[C@@H]2CN3CCC2CC3)c1-c1nc2ccccc2[nH]1", "Potency": "15.3 µM (active)"},
      {"smiles": "Cc1c(C(=O)c2cccc3ccccc23)c2cccc3c2n1[C@H](CN1CCOCC1)CO3", "Potency": "27.3 µM (active)"},
      {"smiles": "CC(C)[C@]12O[C@@H]1[C@@H]1O[C@]13[C@]1(O[C@H]1C[C@@H]1C4=C(CC[C@@]13C)C(=O)OC4)[C@H]2O", "Potency": "0.001 µM (active)"},
      {"smiles": "C[C@H]1CCCC=CC2C[C@H](O)C[C@@H]2[C@H](O)C=CC(=O)O1", "note": "(stereo not given in full)", "Potency": "0.001 µM (active)"},
      {"smiles": "CC(=CCCC1=CCC(C2=CC(=O)OC2O)OC1O)CCC1=C(C)CCCC1(C)C", "note": "(stereo not given)", "Potency": "inactive"},
      {"smiles": "O=S(=O)(O)C(F)(F)C(F)(F)C(F)(F)C(F)(F)C(F)(F)C(F)(F)C(F)(F)C(F)(F)F", "Potency": "inactive"},
      {"smiles": "CC(C)NCC(O)c1ccc([N+](=O)[O-])cc1", "note": "(stereo not given)", "Potency": "inactive"},
      {"smiles": "N=c1c2c(-c3ccccc3)c(-c3ccccc3)n(Cc3ccccc3)c2ncn1C1CCC(O)CC1", "note": "(stereo not given)", "Potency": "6.85 µM (active)"},
      {"smiles": "CN(C)[C@@H]1C(=O)C(C(N)=O)=C(O)[C@@]2(O)C(=O)C3=C(O)c4c(O)cccc4[C@@](C)(O)[C@H]3[C@H](O)[C@@H]12", "Potency": "inactive"},
      {"smiles": "O=S(=O)(F)Cc1ccccc1", "Potency": "inactive"},
      {"smiles": "C[C@@H]1CC[C@@]2(OC1)O[C@H]1C[C@H]3[C@@H]4CC=C5C[C@@H](O[C@@H]6O[C@H](CO)[C@@H](O[C@@H]7O[C@@H](C)[C@H](O)[C@@H](O)[C@@H]7O)[C@H](O)[C@@H]6O[C@@H]6O[C@@H](C)[C@H](O)[C@@H](O)[C@@H]6O)CC[C@]5(C)[C@@H]4CC[C@]3(C)[C@@H]1[C@H]2C", "Potency": "6.85 µM (active)"},
      {"smiles": "O=C(O)COc1ccccc1", "Potency": "inactive"},
      {"smiles": "O=C(O)CCCOc1ccc(Cl)cc1Cl", "Potency": "inactive"},
      {"smiles": "C[C@]12Cc3cn[nH]c3C[C@@H]1CC[C@@H]1[C@H]2CC[C@@]2(C)[C@H]1CC[C@]2(C)O", "Potency": "inactive"},
      {"smiles": "CC[C@@H](C(N)=O)N1CCCC1=O", "Potency": "inactive"},
      {"smiles": "Cc1cc(O)ccc1Cl", "Potency": "inactive"},
      {"smiles": "Cc1[nH]nc2ccc(-c3cncc(OC[C@@H](N)Cc4c[nH]c5ccccc45)c3)cc12", "Potency": "1.53 µM (active)"},
      {"smiles": "C#CC1(O)CCC2C3CCC4=CC(=O)CCC4(C)C3CCC21C", "note": "(stereo not given)", "Potency": "inactive"},
      {"smiles": "C=CC(=O)NCNC(=O)C=C", "Potency": "inactive"},
      {"smiles": "C[C@]12CCC(=O)C(O)=C1CC[C@@H]1[C@H]3CCC(=O)[C@@]3(C)CC[C@@H]12", "Potency": "inactive"},
      {"smiles": "O=[N+]([O-])/N=C1\\NCCN1Cc1ccc(Cl)nc1", "Potency": "inactive"},
      {"smiles": "CO/C=C(/C(=O)OC)c1ccccc1Oc1cc(Oc2ccccc2C#N)ncn1", "Potency": "8.93 µM (active)"},
      {"smiles": "CC(C)(C)C(O)C(Oc1ccc(Cl)cc1)n1cncn1", "note": "(stereo not given)", "Potency": "inactive"},
      {"smiles": "CSCC[C@@H](NC(=O)[C@@H](Cc1ccccc1)NC(=O)CNC(=O)CNC(=O)[C@@H](N)Cc1ccc(O)cc1)C(=O)O", "Potency": "inactive"},
      {"smiles": "C[C@]12CC[C@H](O)CC1=CC[C@H]1[C@H]3CCC(=O)[C@@]3(C)CC[C@@H]12", "Potency": "inactive"},
      {"smiles": "CC[C@@]1(O)C(=O)OCc2c1cc1n(c2=O)Cc2cc3ccccc3nc2-1", "Potency": "0.273 µM (active)"},
      {"smiles": "CN1[C@H]2CC(O)C[C@H]1[C@H]1O[C@H]12", "note": "(stereo not given in full)", "Potency": "19.3 µM (active)"},
      {"smiles": "COC(=O)[C@@H](N)CCCN=C(N)N[N+](=O)[O-]", "Potency": "inactive"},
      {"smiles": "c1cc2c(cc1[C@H]1OC[C@H]3[C@H]1CO[C@H]3c1ccc3c(c1)OCO3)OCO2", "Potency": "inactive"},
      {"smiles": "COc1cc2cc(c1Cl)N(C)C(=O)C[C@H](OC(=O)C(C)C)[C@]1(C)O[C@H]1[C@H](C)[C@@H]1C[C@@](O)(NC(=O)O1)[C@H](OC)C=CC=C(C)C2", "Potency": "0.0485 µM (active)"},
      {"smiles": "COC(C)(C)CCCC(C)C/C=C/C(C)=C/C(=O)OC(C)C", "note": "(stereo not given)", "Potency": "inactive"},
      {"smiles": "CCN1CCN(C(=O)Cc2ccc(Nc3ncc(F)c(Nc4ccc(C(=O)Nc5ccccc5Cl)cc4)n3)cc2)CC1", "Potency": "19.3 µM (active)"},
      {"smiles": "CC(C)(C)[C@]1(O)C[C@@H]2OC(=O)C[C@@]23C(=O)O[C@@H]2OC(=O)[C@H](O)C213", "note": "(stereo not given in full)", "Potency": "inactive"},
      {"smiles": "CCN1C[C@]2(OC(=O)c3ccccc3NC(C)=O)CC[C@H](OC)[C@@]34[C@H]5CC6[C@@H](OC)C[C@](O)(C(C[C@@H]23)[C@@H]14)[C@@]5(O)[C@@H]6OC", "Potency": "inactive"}
    ]}
  ]
}
